Sfp PPTase inh – qHTS Assay for Inhibitors of Bacillus subtilis Sfp phosphopantetheinyl transferase (PPTase). 4'-phosphopantetheinyl transferase ffp (Bacillus subtilis), Q9F4F7. AID 1490, 2009. Potency, µM, for inactives: largest response in the series, negative = inhibition, usual class: inhibitors. Biochemical Sfp PPTase activity, qHTS. 310,000 compounds, 3.5% hits;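 also: the enzyme is Sfp with the accession as filed and its product quenches rhodamine fluorescence; 0% = enzyme reaction without inhibitor and -100% = no enzyme wells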
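Step 1, compound plus 15 nM Sfp-PPTase, 15 min, room temperature. Step 2, add rhodamine-CoA (5 uM) and BHQ-2-YbbR (12.5 uM). Step 3, read 525/598 nm fluorescence at 0 and 30 min.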
BAZ2B inh – qHTS Assay for Inhibitors of BAZ2B; 360,000 compounds, 4.4% hits; AID 504333, 2011; Potency, µM (titrated, usually from 114 µM), inactives show at the top dose activity change, negative = inhibition, hits mostly inhibitors; AlphaScreen BAZ2B-H3K14Ac peptide displacement; Bromodomain adjacent to zinc finger domain protein 2B (Homo sapiens), Q9UIF8; also: % is scaled to controls: 0 for no effect and ±100 for the full control effect; nearly all actives have a fitted effect of over 60% in size
Target sequence (Q9UIF8 whole entry, looked up, the tested form may be a part): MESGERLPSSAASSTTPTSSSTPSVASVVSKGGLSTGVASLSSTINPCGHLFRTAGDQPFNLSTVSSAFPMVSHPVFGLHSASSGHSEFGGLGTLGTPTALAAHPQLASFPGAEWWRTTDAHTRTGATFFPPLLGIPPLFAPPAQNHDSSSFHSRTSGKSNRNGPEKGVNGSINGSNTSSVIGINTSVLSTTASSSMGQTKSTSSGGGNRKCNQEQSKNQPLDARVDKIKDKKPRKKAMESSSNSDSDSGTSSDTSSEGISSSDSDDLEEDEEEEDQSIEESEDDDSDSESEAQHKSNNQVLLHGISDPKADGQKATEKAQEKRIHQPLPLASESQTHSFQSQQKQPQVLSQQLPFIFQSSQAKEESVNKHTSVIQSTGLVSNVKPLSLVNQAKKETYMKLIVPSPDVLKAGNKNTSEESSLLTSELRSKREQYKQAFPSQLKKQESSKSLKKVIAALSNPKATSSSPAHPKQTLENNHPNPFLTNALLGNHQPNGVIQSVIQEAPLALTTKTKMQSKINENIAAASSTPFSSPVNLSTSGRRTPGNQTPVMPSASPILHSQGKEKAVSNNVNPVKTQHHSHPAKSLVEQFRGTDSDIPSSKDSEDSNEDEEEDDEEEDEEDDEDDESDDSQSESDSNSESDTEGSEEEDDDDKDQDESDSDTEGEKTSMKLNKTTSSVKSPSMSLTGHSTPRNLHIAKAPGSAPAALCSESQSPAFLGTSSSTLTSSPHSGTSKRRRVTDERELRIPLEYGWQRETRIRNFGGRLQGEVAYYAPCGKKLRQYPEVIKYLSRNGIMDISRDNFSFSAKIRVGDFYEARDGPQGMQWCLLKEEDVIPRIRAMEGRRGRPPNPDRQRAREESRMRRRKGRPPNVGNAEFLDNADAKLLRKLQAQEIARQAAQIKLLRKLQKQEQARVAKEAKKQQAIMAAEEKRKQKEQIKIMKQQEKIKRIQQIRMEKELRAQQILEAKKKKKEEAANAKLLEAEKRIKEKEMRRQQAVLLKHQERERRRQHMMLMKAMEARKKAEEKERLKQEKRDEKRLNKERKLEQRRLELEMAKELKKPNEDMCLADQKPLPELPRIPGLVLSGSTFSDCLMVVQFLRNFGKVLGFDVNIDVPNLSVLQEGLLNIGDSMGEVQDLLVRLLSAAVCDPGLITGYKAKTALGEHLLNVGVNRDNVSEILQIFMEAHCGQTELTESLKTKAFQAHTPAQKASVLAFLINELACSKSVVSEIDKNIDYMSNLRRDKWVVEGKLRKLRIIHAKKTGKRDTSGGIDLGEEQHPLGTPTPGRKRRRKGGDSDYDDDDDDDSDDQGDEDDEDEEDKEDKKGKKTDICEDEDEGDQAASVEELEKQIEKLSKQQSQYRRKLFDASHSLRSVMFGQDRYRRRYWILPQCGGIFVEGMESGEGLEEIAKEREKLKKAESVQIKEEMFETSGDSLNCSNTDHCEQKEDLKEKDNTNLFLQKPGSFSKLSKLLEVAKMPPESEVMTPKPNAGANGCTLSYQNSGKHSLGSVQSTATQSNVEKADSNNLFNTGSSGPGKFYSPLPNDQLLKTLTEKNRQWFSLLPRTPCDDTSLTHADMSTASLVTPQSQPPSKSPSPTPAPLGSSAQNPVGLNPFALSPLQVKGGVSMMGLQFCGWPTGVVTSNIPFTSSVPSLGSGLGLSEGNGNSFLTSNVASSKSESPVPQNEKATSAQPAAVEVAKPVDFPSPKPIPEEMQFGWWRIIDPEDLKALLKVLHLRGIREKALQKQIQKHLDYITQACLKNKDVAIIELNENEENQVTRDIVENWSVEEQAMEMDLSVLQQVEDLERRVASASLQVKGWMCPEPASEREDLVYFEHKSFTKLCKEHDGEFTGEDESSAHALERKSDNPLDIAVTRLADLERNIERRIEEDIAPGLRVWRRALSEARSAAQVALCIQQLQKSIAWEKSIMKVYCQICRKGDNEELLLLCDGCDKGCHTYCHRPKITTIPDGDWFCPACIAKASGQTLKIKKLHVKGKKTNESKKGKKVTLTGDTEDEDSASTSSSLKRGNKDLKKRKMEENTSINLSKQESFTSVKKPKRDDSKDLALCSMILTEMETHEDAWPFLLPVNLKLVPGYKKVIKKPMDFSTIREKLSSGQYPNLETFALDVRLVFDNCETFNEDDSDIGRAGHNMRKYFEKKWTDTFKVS
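In this displacement format the biotinylated H3(5-23) peptide acetylated at Lys14 serves as ligand at 50 nM, with BAZ2B at 50 nM in PBS pH 7.4 containing 0.01% Tween-20. Donor and acceptor beads are 10 ug/mL final.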
G9a inh – qHTS Assay for Inhibitors of Histone Lysine Methyltransferase G9a; Histone-lysine N-methyltransferase EHMT2 (Homo sapiens), Q96KQ7; G9a H3K9 monomethylation, AlphaScreen, 2 h; Potency, µM (doses to about 102 µM), for the others: at the top dose activity, negative = inhibition, hits mostly inhibitors; 350,000 compounds, 8.8% hits; AID 504332, 2011; also: % is scaled to controls: 0 for no effect and ±100 for the full control effect; nearly all actives have a fitted effect of over 75% in size
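G9a (20 nM) was preincubated 15 min with compound, then reacted 2 h at room temperature with 500 nM biotin-H3K9 peptide and 20 µM SAM. Monomethyl-H3K9 detected by AlphaScreen using anti-H3K9me1 antibody.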
HP1b chromo inh – HTS for Inhibitors of HP1-beta Chromodomain Interactions with Methylated Histone Tails | AlphaScreen HP1-beta / biotin-H3K9me3 peptide binding | Potency, µM (top dose mostly 114 µM), without a hit: top-dose activity change, negative = inhibition, most hits filed as inhibitors | 390,000 compounds, 0.56% hits | AID 540317, 2011; also: nearly all actives have a fitted effect of over 70% in size
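Compound inhibition of the preformed complex between 50 nM HP1-beta and 50 nM biotinylated H3K9me3 peptide was read by AlphaScreen. Buffer was PBS pH 7.4 with 0.01% Tween-20. Incubations ran 30 min at room temperature, with 10 ug/mL donor/acceptor beads.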
JMJD2A Tudor – qHTS Assay for Inhibitors of JMJD2A-Tudor Domain | AlphaScreen JMJD2A-Tudor / H3K4me3 peptide binding | Potency, µM (titrated, usually from 114 µM), inactives show top-dose activity change, negative = inhibition, actives largely listed as inhibitors | 390,000 compounds, 4.4% hits | AID 504339, 2011; also: % is scaled to controls: 0 for no effect and ±100 for the full control effect; nearly all actives have a fitted effect of over 50% in size
Starred values were filed as active, the others as inactive; ? = inconclusive; . = no result shown; ! = not confirmed by another sample; [ ] = remark or other dose. The list is not random: actives were taken first. Their share in the collection is about 12%. Calls follow the shape of the dose curve; as a rule, active = well fitted curve in the direction sought with a large enough effect; inconclusive = small, poorly fitted or top-dose-only effect, or another doubt; inactive = no such curve, though single readings can be large; an effect the other way counts as inactive or inconclusive. Potency is read from the fitted curve at half-maximal effect.

SMILES	Sfp PPTase inh	BAZ2B inh	G9a inh	HP1b chromo inh	JMJD2A Tudor
Cc1cc(OCC(=O)N(C)C2CCCCC2)cc(C)c1Cl	3.7%	3.4%	6.3%[59 µM]	70.8%	14.5%
CC(C(=O)N/N=C/c1ccc(N(C)C)c(Br)c1)N(c1ccccc1)S(C)(=O)=O (stereo not given)	9.9%	3.5%[57.1 µM]	8.9%	-0.1%	-33.0%
O=C(CSc1ncc(-c2ccc(F)cc2)n1Cc1ccco1)Nc1ccc2c(c1)OCO2	-10.9%	11.2µM*	?	-56.4%	44.7µM*
CN(C)CC(CCC(CN(C)C)C(=O)c1ccccc1)C(=O)c1ccccc1 (stereo not given)	-7.7%	-1.6%	44.7µM*	-13.5%	-19.9%
COc1ccc(N(Cc2ccccc2)S(=O)(=O)c2ccc(C)cc2)cc1	23.2%	2.7%	38.0%	49.1%	-16.5%[11.4 µM]
CCOC(=O)c1cnc2c(cnn2CC)c1NN=C(C)C	44.7µM*!	.	29.9µM*	.	.
Cc1c(C(=O)NCc2ccoc2)oc2ccc3c(c12)C(=O)CC(C)(C)O3	?	?	-14.0%[59 µM]	?	?
Cc1ccc(C(C(=O)Nc2ccc3c(c2)OCO3)N(C)C(=O)Cc2c[nH]c3ccccc23)cc1 (stereo not given)	6.8%	?	39.8µM*	-15.2%	?
COc1ccccc1OCC(=O)Nc1nnc(-c2ccco2)s1	-6.6%	?	?	19.9%	?
Cc1ccc(CN2CCSc3ccc(C(=O)N4CCOCC4)cc32)cc1	-9.2%	?	?	23.2%	-28.3%
Cc1ccc(CSc2nnc(Cn3c(=O)sc4ccccc43)n2C)cc1	15.6%	6.5%	18.1%[59 µM]	40.8%	-14.1%
CSc1sccc1/C=N/NC(=O)c1ccncc1	17.6%	-3.4%	13.9%	9.6%	-35.0%
COc1ccc(C2C(C(=O)c3ccco3)=C(O)C(=O)N2CCCn2ccnc2)c(OC)c1 (stereo not given)	-18.8%	56.2µM*	50.1µM*	13.1%	28.2µM*
CCOc1cc(-c2sc(Nc3ccc(CC)cc3)n[n+]2-c2ccccc2)ccc1OC	.	?	-11.0%[2.33 µM]	-11.6%	?
COC(=O)c1ccccc1NC(=S)N1CCN(C2CCCCC2)CC1	7.6%	.	?	47.4%	-22.8%
COc1ccc(OC)c(NCc2cccn2-c2nnc(N3CCC(C)CC3)s2)c1	.	-32.0%	7.94µM*	?	?
Cc1cc(C)c(NC(=O)CSc2nnc(Cc3cccn3C)n2-c2ccc(F)cc2)c(C)c1	50.1µM*	?	44.7µM*	-17.1%	?
O=C(Nc1cccc(C(F)(F)F)c1)Nc1cccs1	.	-7.8%	-42.4%[59 µM]	-22.6%	-25.8%
CCCS(=O)(=O)N1CCN(c2cc3c(cc2[N+](=O)[O-])n(C)c(=O)n3C)CC1	-4.1%	56.2µM*	-5.4%	40.1%	0.0%[57.1 µM]
CCCCNC(=O)CCCCn1c(=S)[nH]c2c([nH]c3ccc(OC)cc32)c1=O	5.6%	-4.8%	-8.1%	23.6%	?
COCCn1c(=S)[nH]c2cc(C(=O)N3CCc4ccccc4C3)ccc2c1=O	10.8%	-16.7%	-9.5%[59 µM]	4.0%	31.6µM*
C=C(C)C1CC=C(CN2CCC(C(=O)OCC)CC2)CC1 (stereo not given)	-2.2%	-24.8%	?	?	2.51µM*
COc1ccc(CN2CCN(Cc3cccc(F)c3)CC2)cc1OC	?	22.4µM*	-10.7%[2.33 µM]	?	3.16µM*
CCN(CC(=O)Nc1ccc(NC(C)=O)cc1)C(=O)c1cccc2ccccc12	.	-6.5%	8.7%[59 µM]	30.4%	14.2%
OC(COc1ccc(CNCCc2ccc(C(F)(F)F)cc2)cc1)CN1CCCCC1 (stereo not given)	14.3%	-8.0%	?	23.6%	-17.3%
SMILES	Sfp PPTase inh	BAZ2B inh	G9a inh	HP1b chromo inh	JMJD2A Tudor
Cc1ccc2nc(/N=C(\N)NC(=O)N3c4ccccc4Sc4ccccc43)nc(C)c2c1	18.7%	-32.8%	50.1µM*	-11.9%	-26.4%
O=C(O)CCC(=O)N1CCN(c2nc(-c3ccccc3)c3ccccc3n2)CC1	13.6%	-3.2%	10.7%	56.1%	18.4%
COc1ccc(NC2CC(=O)N(c3ccc(C(=O)O)cc3)C2=O)cc1 (stereo not given)	14.2%	-20.8%	50.1µM*	31.4%	-14.1%
CCOc1ccc(NC(=S)NNc2ccnc3cc(Cl)ccc23)cc1	20µM*	?	7.08µM*	11.2µM*	22.4µM*
CCOc1cccc(C(=O)NC(=S)Nc2ccc3c(c2)OCCO3)c1	0.8%	?	39.8µM*	?	?
CNC(=S)N(Cc1ccc(OC)cc1)C1CC(=O)N(c2ccc(C(=O)OC)cc2)C1=O (stereo not given)	-13.8%	11.7%	39.8µM*	.	.
COc1ccc(C(=O)Nc2nnc(SCc3cc(=O)c4cc(C)cc(C)c4[nH]3)s2)cc1	.	-2.0%	-24.6%[59 µM]	17.3%[57 µM]	-14.6%
COc1cc(C)ccc1OCC(=O)Nc1nnc(C2CC2)s1	.	.	.	35.1%	-5.7%
Cc1ccc(S(=O)(=O)Nc2cccc(C(=O)NCc3ccccn3)c2)cc1F	.	4.9%	17.9%[0.501 µM]	20.7%	-18.5%
CCOC(=O)c1cc(-c2ccccc2)sc1N	22.4µM*	?	8.91µM*	?	?
CC(=O)c1ccc(NC(=S)N2CCN(CCN3C(=O)c4cccc5cccc(c45)C3=O)CC2)cc1	15.9%	2.1%	6.5%[59 µM]	15.0%	?
COc1cccc(NC(=O)Nc2ccccc2SC)c1	-11.3%	-18.5%	6.4%	12.7%	-32.3%
CCOC(=O)CNC(=O)CSc1nc(-c2cccc(C)c2)ns1	-39.2%	-0.2%	11.2µM*	-21.3%	-0.8%
COc1ccc(OC)c(N2C(=O)[C@@H]3C(c4ccccc4Cl)=NO[C@@H]3C2=O)c1	4.7%	31.6µM*	25.7%[2.33 µM]	17.8µM*	?
CC(C)[C@H](NC(=O)OC(C)(C)C)C(=O)NCC1CCC(C(=O)N[C@@H](Cc2ccccc2)C(=O)O)CC1 (stereo not given in full)	1.3%	-13.5%	-7.5%	1.6%	-6.8%
Cc1cc(C)cc(NC(=O)CN2CCCN(S(=O)(=O)c3ccc(Br)s3)CC2)c1	-6.2%	2.9%	-2.3%[12.7 µM]	52.6%	-8.6%
Cc1ccc(Cc2c(C)nc3nc(SCC(=O)NCCCN4CCCCCC4)nn3c2C)cc1	-6.0%	?	35.5µM*	-23.4%	-30.3%
O=S(=O)(Nc1ccc(N2CCOCC2)cc1)c1c(F)cc(F)cc1Br	5.6%	-29.6%	39.8µM*	?	-24.8%[57.1 µM]
CCCCc1cn([C@@H](CCCCN)C(=O)N2CCNCC2)nn1	15.7%	?	-0.6%[12.7 µM]	34.7%	56.2µM*
CCOc1ccc(N=Nc2c(=O)[nH]n3c(C)cc(C)nc23)cc1	-11.0%	?	7.08µM*	?	?
CCc1n[nH]c(=S)n1N=C1CCC(C)CC1 (stereo not given)	?	-2.4%	.	34.1%	-19.0%
Cc1ccccc1CC1SC(N=C(N)N)=NC1=O (stereo not given)	7.9%	2.8%	-6.9%	35.2%	?
Cc1ccc(OCC(=O)Nc2ccc(S(=O)(=O)Nc3ncccn3)cc2)c(C(C)(C)C)c1	.	-4.3%	14.1µM*	33.3%	-10.1%
